High-throughput results from PubChem BioAssay.
Pf growth 48h: Primary qHTS for delayed death inhibitors of the malarial parasite plastid, 48 hour incubation; 5.9% of 310,000 active; P. falciparum luciferase growth in erythrocytes, 48 h; Potency, µM (doses to about 28.7 µM), inactives show top-dose activity change, negative = inhibition, usual class: inhibitors; AID 504832, 2011; further: potency means the concentration at half of the fitted maximal effect; on the % scale 0 is the no-effect control and ±100 the full control effect
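Cell-based growth assay: transgenic P. falciparum expressing firefly luciferase, cultured in red cells within RPMI 1640 containing 0.5% w/v Albumax, 24 mM bicarbonate and gentamycin. A drop in luciferase activity indicates inhibition.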
Cycloheximide cs: Cycloheximide Counterscreen for Small Molecule Inhibitors of Shiga Toxin | max response, % | AID 2314, 2010 | 12% of 300,000 active | cell reporter, cycloheximide protein synthesis inhibition counterscreen; in the data active means max response mostly above about 13%, no sharp cut-off; inactive means mostly below about 14%; further: read at 38.3 µM for the half of the compounds with a filed dose; 0% is about no effect
Sm TGR block: qHTS Assay for the Inhibitors of Schistosoma Mansoni Peroxiredoxins. Schistosoma mansoni thioredoxin glutathione reductase (TGR), Q962Y6. purified TGR, DTNB reduction, TNB absorbance 405 nm. Potency, µM (series often up to 114 µM), inactives show at the top dose activity change, negative = inhibition, actives largely listed as inhibitors. 3% of 360,000 active; further: potency means the concentration at half of the fitted maximal effect; on the % scale 0 is the no-effect control and ±100 the full control effect; nearly all actives have a fitted effect of over 60% in size
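TGR 20 nM + NADPH 100 uM (dispensed conc.), cpd preinc 15 min RT; start with NADPH (500 uM addition) then DTNB (15 mM addition). Kinetic TNB absorbance, 405 nm filter. Four-parameter Hill fit across titration.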
NS1 inh: qHTS Assay for Inhibitors of Influenza NS1 Protein Function; Potency, µM (series often up to 46.1 µM), for inactives: top-dose activity, positive = more growth; 0.4% of 270,000 active; AID 2326, 2010; calls by dose curve; further: potency means the concentration at half of the fitted maximal effect; actives are rising curves; nearly all actives have a fitted effect of over 50% in size
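Growth recovery, yeast-based: influenza A NS1 expressed in S. cerevisiae causes slow growth, and suppressors are detected by OD600. The parent strain without NS1 is used as positive control.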
Pf growth 96h: Primary qHTS for delayed death inhibitors of the malarial parasite plastid, 96 hour incubation. P. falciparum luciferase reporter growth, 96 h. Potency, µM (titrated, usually from 28.7 µM), inactives show top-dose activity change, negative = inhibition, actives largely listed as inhibitors. 6.9% of 320,000 active; further: potency means the concentration at half of the fitted maximal effect; on the % scale 0 is the no-effect control and ±100 the full control effect
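Readout is luminescence from an integrated firefly luciferase in P. falciparum. Red cells, 2% hematocrit and 0.05% parasitemia final, were cultured with compound through two parasite generations (96 hours) at 37 C, 5% CO2.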
Shiga toxin inh: A qHTS for Small Molecule Inhibitors of Shiga Toxin; Vero cells, Shiga toxin protein synthesis inhibition reporter; inhibition, % at 38.7 µM; 9.2% of 290,000 active; AID 2315, 2010; in the data active means inhibition mostly above about 28%, no sharp cut-off; inactive means mostly below about 43%; further: 0% is about no effect
Active calls of the source: *; i = inactive; ? = inconclusive; / = no result given. Shown are actives, neighbours in structure and some others; about 21% of the full set was active somewhere. Unless noted, the call rests on the fitted dose curve; in most records, active means well fitted curve in the direction sought with a large enough effect; inconclusive means small, poorly fitted or top-dose-only effect, or another doubt; inactive means no such curve, though single readings can be large; an effect the other way counts as inactive or inconclusive.

SMILES	Pf growth 48h	Cycloheximide cs	Sm TGR block	NS1 inh	Pf growth 96h	Shiga toxin inh
COc1cc(OC)c(NC(=O)N2CCCn3nc(C)cc32)cc1Cl	/	/	8%	/	/	/
O=C(Nc1ccccc1Cl)c1cc(S(=O)(=O)N2CCCCC2)ccc1N1CCOCC1	9.3µM*	-4	0%	4%	5.9µM*	-5
O=C(Cc1coc2ccc3ccccc3c12)N1CCc2ccccc21	-13%	-4	11%	12%	8.3µM*	-9
COCCn1c(SCC(=O)Nc2cccc(OC)c2)nnc1-c1ccc(Cl)cc1	-20%	-2	4%	-3%	/	-8
CCOC(=O)c1cc(-c2ccc(OC)cc2)nn1-c1ccc(C(=O)O)cc1	-13%	-3	16%	0%	-3%	-10
Cc1ccc(NC(=O)COC(=O)Cc2csc(-c3cccc(F)c3)n2)cc1C	-3%	1	-16%	15%	23%	12
CC(=O)c1ccc(OCc2cc(C(=O)N(C)CCN3CCOCC3)no2)cc1	?	16	?	-7%	4%	25
CCN(CC)c1ccc(S(=O)(=O)Nc2cc(Cl)ccc2Cl)cc1NC(=S)NC(=O)C1CCCC1	-10%	-4	-1%	7%	-27%	-6
O=C(NCc1ccccc1)C1=C[C@@H](C2CC2)C[C@@H](OCCCCO)O1	2%	1	-15%	-3%	-1%	0
CN(Cc1ccsc1)C(=O)CCc1nnc(CCCc2ccccc2)o1	-2%	47*	-19%	-7%	-25%	124*
O=C(Oc1ccccc1)c1ccc(NC(=O)c2ccco2)cc1	?	53*	0%	-7%	17%	100*
Cc1cccc(NC(=O)CSc2nc(-c3cccc(C)c3)nc3c2Cc2c(CO)cnc(C)c2O3)c1	/	/	2%	/	/	/
Cc1cc(C(=O)NCc2ccccc2Br)no1	5%	16*	-2%	-13%	/	36
CCOc1ccc(-n2c(=O)c3sccc3n(CC(=O)NCCc3ccc(OC)c(OC)c3)c2=O)cc1	16%	1	-10%	/	19%	7
CCOc1cc2sc(N3CCC(C(=O)NCCCN4CCCC4=O)CC3)nc2cc1Br	-17%	10	2%	1%	190%	16
O=C(CSc1nnc(Nc2ccccc2F)s1)Nc1cccc(S(=O)(=O)N2CCCCC2)c1	22%	42*	-6%	25%	?	75*
CC(C)[C@@H](C(=O)NC1CC1)N1C(=O)N2CCc3c([nH]c4ccccc34)[C@@]2(C)C1=O	?	-4	-8%	6%	?	-5
CC1Cn2cc(C(=O)Nc3ccccc3C(F)(F)F)c(=O)c3c(Cl)ccc(c32)O1 (stereo unspecified)	2%	/	5%	/	39%	/
CCc1ccc(N2CC(c3nc4ccccc4n3Cc3ccccc3C)CC2=O)cc1 (stereo unspecified)	/	/	-8%	/	/	/
O=C(Cn1c(-c2cccs2)cc2cc(Cl)ccc21)N1CCN(c2ccccc2)CC1	/	/	4%	/	/	/
CCc1nnc(NC(=O)CSc2nnc(C(C)NC(=O)c3ccccc3)n2C)s1 (stereo unspecified)	-13%	-7	8%	-3%	-22%	4
C=CCc1ccc(OCCCN2CCCC(C)C2)c(OC)c1 (stereo unspecified)	/	22*	-26%	-86%	25%	20
O=[N+]([O-])c1cccc(/C([O-])=C(/C(=S)Nc2cccc3ccccc23)[n+]2ccccc2)c1	9.3µM*	27*	-25%	?	?	64*
O=C(NCc1ccccc1)c1csc2c1CCCCC2	/	22	3%	-11%	/	46
Cc1ccc(S(=O)(=O)CC(CN2CCCCC2)N2CCCCC2)cc1 (stereo unspecified)	8.3µM*	15	/	9%	?	16
SMILES	Pf growth 48h	Cycloheximide cs	Sm TGR block	NS1 inh	Pf growth 96h	Shiga toxin inh
O=C1N/C(=C\c2nc3ccccc3s2)c2ccccc21	110%	62*	7%	-3%	i	76*
Cc1nc2cc(NC(=O)CCS(=O)(=O)c3ccccc3)ccc2s1	201%	37*	6%	-2%	140%	58*
COc1ccnc(CSC(N)=Nc2cccc(C(F)(F)F)c2)c1	?	25*	0%	-45%	?	42
Cc1ccc(NC(=O)COC(=O)C2COc3ccccc3O2)cc1 (stereo unspecified)	-21%	/	-4%	/	-20%	/
Cc1nn(-c2ccccc2)c(C)c1NC(=O)COC(=O)Cc1cccc(C(F)(F)F)c1	-7%	/	6%	/	11%	/
O=C(c1cc2cc([N+](=O)[O-])ccc2s1)N1CCOCC1	13%	10	7%	/	20%	11
CC(=O)Nc1ccc(SCC(=O)Nc2sccc2C#N)cc1	46%	33*	-27%	/	56%	63*
CCOC(=O)N1CCN(c2cc(=O)n(-c3cccc(C)c3)c(=O)[nH]2)CC1	1%	-7	?	/	0%	-3
C=C(C)Cn1cnc2c(oc3nc4c(cc32)CCCC4)c1=O	140%	33*	-15%	-7%	12µM*	46*
CC(C)NC(=S)N/N=C/c1cccnc1	8%	-3	-34%	3%	?	-14
CCOc1ccccc1NC(=S)NCCc1ccc(F)cc1	?	-4	49%	/	59%	19
Cc1sc2nc(CSc3ccccc3)nc(N3CCC(C(N)=O)CC3)c2c1C	?	-6	2%	15%	12µM*	-7
Cc1ccccc1C(=O)Nc1ccnn1C1CCN(CC2CC=CCC2)CC1 (stereo unspecified)	10%	3	-1%	5%	15µM*	19
O=C(Cc1ccc(F)cc1)N1CCC(c2nc3c(nnn3Cc3ccc(Cl)cc3)c(=O)[nH]2)CC1	/	/	4%	/	/	/
Cc1cc(OCC(=O)c2ccc(Br)cc2)ccc1N1C(=O)CCC1=O	/	21	4%	11%	?	39
CC(C)(C)OC(=O)C(Cc1ccc(OC(C)(C)C)cc1)NC(=O)CNC(=O)OCc1ccccc1 (stereo unspecified)	?	-3	-1%	-20%	-1%	-8
CCc1oc2ccccc2c1C(=O)CCN1CCCCC1	15%	0	7.9µM*	-32%	65%	18
CCOCCCNC(=O)C(c1ccc(C)cc1)N(Cc1cccs1)C(=O)c1ccccc1O (stereo unspecified)	?	1	16%	/	-6%	-15
CCOC(=O)c1ccc(N=Nc2c(C)[nH]n(-c3ccccc3)c2=O)cc1	-4%	-2	0%	-6%	0%	-5
COc1cc(OC)cc(OCC(O)Cn2cnc3cc(C)c(C)cc32)c1 (stereo unspecified)	/	-2	5%	-31%	10µM*	-14
Cc1ccc(-c2cc(=O)c3cc(F)ccc3[nH]2)cc1	?	16*	1%	11%	10µM*	18
O=C(Nc1nc2ccccc2n1CCN1CCOCC1)c1ccc(Cl)cc1	13µM*	12*	-2%	2%	?	50*
O=C(Nc1ccc(SC(F)F)cc1)C12CCC(CC1)C2	93%	19*	1%	-6%	53%	77*
CC(=C/c1ccccc1)/C=N/NC(=O)c1ccccn1	?	33*	3%	-38%	13%	23*
